In ChEMBL document CHEMBL2218924, “A broad activity screen in support of a chemogenomic map for kinase signalling research and drug discovery” (Biochem J, 2013) one finds residual activity data, which are given here for ten compounds.

The target in assay [1] is MAP kinase-activated protein kinase 3 (Homo sapiens) (UniProt Q16644). Conditions: at 1 µM.
For assay [2], the target named is Mitogen-activated protein kinase 3 (Homo sapiens) (UniProt P27361). Particulars: at 1 µM.
Assay [3] has the same target. Particulars: at 10 µM.
The target of assay [4] is Mitogen-activated protein kinase 1 (Homo sapiens) (UniProt P28482). Conditions: at 1 µM.
The target is the same in assay [5]. Particulars: at 10 µM.
In assay [6] the target is MAP kinase-activated protein kinase 2 (Homo sapiens) (UniProt P49137). Particulars: at 1 µM.
The target is the same in assay [7]. Particulars: at 10 µM.
Assay [8] deals with MAP kinase-activated protein kinase 3 (Homo sapiens) (UniProt Q16644). Particulars: at 10 µM.
In assay [9] the target is Serine/threonine-protein kinase MARK1 (Homo sapiens) (UniProt Q9P0L2). Particulars: at 1 µM.
The target is the same in assay [10]. Conditions: at 10 µM.
Assay [11] has as its target Dual specificity mitogen-activated protein kinase kinase 1 (Homo sapiens) (UniProt Q02750). Conditions: at 1 µM.
Assay [12] shares this target. Conditions: at 10 µM.
The target of assay [13] is Maternal embryonic leucine zipper kinase (Homo sapiens) (UniProt Q14680). Conditions: at 1 µM.
Assay [14] shares this target. Particulars: at 10 µM.
The target of assay [15] is Misshapen-like kinase 1 (Homo sapiens) (UniProt Q8N4C8). Conditions: at 1 µM.
The target is the same in assay [16]. Particulars: at 10 µM.
Assay [17] addresses T1, Dual specificity mitogen-activated protein kinase kinase 6 (Homo sapiens) (UniProt P52564).
T1 sequence (whole entry): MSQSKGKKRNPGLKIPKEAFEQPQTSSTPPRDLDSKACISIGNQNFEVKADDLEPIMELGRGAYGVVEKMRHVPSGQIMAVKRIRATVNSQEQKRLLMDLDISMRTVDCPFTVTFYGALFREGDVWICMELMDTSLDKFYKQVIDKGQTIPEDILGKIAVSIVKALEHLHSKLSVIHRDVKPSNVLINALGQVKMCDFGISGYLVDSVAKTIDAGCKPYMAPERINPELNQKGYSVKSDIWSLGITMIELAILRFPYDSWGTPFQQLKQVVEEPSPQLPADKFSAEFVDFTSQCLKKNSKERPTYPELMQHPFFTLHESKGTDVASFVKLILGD
Conditions: at 1 µM.

The target in assay [18] is T1, Dual specificity mitogen-activated protein kinase kinase 6 (Homo sapiens). Conditions: at 10 µM.
The target of assay [19] is T2, Dual specificity mitogen-activated protein kinase kinase 7 (Homo sapiens) (UniProt O14733).
T2 sequence (whole entry): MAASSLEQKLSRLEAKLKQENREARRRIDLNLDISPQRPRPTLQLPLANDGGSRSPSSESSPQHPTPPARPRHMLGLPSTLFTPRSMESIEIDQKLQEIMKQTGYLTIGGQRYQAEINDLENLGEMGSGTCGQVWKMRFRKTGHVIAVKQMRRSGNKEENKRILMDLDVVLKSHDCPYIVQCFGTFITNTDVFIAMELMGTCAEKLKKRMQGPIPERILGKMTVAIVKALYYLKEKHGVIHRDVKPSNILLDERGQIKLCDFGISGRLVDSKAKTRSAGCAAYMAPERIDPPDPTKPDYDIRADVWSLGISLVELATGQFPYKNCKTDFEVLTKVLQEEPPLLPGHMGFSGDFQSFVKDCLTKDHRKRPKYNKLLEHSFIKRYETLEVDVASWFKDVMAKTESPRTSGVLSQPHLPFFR
Particulars: at 1 µM.

Assay [20] deals with T2, Dual specificity mitogen-activated protein kinase kinase 7 (Homo sapiens). Conditions: at 10 µM.

Sequence of Maternal embryonic leucine zipper kinase (Homo sapiens) (Q14680 whole entry, looked up): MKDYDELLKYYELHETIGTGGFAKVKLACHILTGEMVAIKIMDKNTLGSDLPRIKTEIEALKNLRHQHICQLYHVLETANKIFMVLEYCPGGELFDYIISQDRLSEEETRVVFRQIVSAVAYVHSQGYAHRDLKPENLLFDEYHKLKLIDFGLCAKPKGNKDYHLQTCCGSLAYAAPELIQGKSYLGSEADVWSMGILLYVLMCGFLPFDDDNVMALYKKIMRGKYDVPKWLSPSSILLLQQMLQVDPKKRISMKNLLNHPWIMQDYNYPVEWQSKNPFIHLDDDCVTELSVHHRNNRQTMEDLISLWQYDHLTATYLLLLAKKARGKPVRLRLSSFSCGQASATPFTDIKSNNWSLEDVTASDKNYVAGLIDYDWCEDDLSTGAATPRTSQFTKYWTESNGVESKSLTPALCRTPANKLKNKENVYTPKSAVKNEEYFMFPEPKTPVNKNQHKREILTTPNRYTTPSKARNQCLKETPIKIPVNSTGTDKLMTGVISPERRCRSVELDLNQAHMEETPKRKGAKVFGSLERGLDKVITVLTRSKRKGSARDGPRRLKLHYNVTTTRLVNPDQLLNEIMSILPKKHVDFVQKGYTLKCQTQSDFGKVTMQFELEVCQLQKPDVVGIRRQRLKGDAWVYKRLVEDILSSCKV
Sequence of Serine/threonine-protein kinase MARK1 (Homo sapiens) (Q9P0L2 whole entry, looked up): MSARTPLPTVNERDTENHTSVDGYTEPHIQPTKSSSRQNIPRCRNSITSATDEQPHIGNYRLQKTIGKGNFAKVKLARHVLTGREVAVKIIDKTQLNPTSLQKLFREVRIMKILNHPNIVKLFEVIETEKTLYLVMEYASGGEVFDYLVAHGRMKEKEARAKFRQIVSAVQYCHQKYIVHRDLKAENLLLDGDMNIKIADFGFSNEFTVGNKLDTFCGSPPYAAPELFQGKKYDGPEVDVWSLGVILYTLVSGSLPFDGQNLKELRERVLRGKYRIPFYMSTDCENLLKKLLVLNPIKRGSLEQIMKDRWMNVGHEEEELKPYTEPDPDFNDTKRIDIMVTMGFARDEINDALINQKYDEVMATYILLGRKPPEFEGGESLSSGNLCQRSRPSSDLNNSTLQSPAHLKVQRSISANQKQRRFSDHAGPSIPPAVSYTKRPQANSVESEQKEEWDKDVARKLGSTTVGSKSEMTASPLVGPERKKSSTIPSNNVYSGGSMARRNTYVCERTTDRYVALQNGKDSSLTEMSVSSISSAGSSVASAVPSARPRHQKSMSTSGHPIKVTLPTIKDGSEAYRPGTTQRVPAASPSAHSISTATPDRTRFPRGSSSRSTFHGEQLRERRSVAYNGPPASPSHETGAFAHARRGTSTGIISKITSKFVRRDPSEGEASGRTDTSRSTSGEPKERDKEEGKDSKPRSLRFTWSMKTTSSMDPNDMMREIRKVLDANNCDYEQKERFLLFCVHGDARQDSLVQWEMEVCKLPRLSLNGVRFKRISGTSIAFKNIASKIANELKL
Sequence of MAP kinase-activated protein kinase 2 (Homo sapiens) (P49137 whole entry, looked up): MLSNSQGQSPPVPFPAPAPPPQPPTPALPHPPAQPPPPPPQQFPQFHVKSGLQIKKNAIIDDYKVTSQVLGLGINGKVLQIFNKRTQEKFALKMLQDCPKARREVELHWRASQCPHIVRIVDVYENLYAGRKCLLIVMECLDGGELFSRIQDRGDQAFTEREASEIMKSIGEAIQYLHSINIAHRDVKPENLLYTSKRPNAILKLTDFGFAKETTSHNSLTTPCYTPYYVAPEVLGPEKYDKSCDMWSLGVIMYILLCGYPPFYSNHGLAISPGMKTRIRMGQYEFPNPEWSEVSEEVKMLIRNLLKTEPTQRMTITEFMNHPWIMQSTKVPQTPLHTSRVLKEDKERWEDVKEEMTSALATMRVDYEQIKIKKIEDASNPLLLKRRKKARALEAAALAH
Sequence of Mitogen-activated protein kinase 1 (Homo sapiens) (P28482 whole entry): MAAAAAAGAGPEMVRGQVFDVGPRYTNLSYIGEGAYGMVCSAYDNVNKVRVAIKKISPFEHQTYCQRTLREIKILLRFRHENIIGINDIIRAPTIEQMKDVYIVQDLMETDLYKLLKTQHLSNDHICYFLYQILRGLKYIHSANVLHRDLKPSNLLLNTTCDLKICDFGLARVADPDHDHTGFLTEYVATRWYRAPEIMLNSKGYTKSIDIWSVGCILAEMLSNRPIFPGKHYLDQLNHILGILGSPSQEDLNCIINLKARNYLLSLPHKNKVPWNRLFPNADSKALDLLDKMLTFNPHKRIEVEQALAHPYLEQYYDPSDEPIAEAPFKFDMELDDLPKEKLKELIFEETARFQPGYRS
Sequence of Misshapen-like kinase 1 (Homo sapiens) (Q8N4C8 whole entry, looked up): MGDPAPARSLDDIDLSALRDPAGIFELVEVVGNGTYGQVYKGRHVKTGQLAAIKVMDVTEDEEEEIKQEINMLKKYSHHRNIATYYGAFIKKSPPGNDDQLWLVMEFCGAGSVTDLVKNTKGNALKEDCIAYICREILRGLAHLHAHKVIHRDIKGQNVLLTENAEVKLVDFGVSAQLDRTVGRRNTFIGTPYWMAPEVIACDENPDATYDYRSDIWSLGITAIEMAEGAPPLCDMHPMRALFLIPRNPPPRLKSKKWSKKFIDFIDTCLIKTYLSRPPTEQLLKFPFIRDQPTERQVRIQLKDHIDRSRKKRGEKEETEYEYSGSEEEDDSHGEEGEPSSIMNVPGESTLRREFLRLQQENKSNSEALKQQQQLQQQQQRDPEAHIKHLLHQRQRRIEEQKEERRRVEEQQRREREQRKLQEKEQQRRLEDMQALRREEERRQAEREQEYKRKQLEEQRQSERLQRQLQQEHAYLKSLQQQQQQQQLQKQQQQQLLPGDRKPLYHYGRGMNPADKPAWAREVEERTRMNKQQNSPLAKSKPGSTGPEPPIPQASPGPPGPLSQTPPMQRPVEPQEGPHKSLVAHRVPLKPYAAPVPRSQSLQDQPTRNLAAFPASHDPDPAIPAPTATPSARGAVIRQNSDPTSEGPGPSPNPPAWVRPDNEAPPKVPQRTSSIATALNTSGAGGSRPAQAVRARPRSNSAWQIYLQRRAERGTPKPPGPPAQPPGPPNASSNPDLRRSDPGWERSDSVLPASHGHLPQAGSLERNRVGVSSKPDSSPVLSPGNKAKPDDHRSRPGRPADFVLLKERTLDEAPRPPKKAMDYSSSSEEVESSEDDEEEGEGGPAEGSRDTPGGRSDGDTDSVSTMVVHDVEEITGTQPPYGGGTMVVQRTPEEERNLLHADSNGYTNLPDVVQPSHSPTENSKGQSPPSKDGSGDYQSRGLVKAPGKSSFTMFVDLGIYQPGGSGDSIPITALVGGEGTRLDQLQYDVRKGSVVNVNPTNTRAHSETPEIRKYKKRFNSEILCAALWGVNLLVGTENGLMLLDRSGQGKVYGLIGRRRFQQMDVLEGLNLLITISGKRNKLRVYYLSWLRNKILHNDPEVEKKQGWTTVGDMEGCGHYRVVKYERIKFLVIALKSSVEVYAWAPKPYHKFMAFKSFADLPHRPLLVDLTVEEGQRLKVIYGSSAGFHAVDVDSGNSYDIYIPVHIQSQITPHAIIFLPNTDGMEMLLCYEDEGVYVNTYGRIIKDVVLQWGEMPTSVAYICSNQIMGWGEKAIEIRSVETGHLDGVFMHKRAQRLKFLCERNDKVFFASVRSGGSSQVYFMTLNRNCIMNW
Sequence of Mitogen-activated protein kinase 3 (Homo sapiens) (P27361 whole entry): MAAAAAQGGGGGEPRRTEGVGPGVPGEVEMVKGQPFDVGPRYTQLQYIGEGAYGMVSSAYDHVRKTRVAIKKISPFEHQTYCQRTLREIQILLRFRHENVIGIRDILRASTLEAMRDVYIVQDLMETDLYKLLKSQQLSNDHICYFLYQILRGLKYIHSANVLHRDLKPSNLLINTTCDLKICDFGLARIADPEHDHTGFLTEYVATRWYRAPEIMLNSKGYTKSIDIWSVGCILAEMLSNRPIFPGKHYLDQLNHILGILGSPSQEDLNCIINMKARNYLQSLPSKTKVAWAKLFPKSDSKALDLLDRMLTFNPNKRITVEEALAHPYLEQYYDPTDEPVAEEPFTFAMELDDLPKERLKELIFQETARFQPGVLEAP
Sequence of Dual specificity mitogen-activated protein kinase kinase 1 (Homo sapiens) (Q02750 whole entry): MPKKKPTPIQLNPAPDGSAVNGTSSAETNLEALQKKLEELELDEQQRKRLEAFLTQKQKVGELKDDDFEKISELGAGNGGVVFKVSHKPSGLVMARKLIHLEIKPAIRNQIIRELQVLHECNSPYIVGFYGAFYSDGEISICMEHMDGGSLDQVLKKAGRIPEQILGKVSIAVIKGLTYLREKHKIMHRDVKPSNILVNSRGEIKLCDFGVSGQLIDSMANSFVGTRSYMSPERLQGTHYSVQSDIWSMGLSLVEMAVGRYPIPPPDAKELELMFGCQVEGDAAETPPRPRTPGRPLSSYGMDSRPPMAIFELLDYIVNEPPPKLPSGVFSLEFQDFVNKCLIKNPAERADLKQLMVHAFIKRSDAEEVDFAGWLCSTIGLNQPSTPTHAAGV
Sequence of MAP kinase-activated protein kinase 3 (Homo sapiens) (Q16644 whole entry, looked up): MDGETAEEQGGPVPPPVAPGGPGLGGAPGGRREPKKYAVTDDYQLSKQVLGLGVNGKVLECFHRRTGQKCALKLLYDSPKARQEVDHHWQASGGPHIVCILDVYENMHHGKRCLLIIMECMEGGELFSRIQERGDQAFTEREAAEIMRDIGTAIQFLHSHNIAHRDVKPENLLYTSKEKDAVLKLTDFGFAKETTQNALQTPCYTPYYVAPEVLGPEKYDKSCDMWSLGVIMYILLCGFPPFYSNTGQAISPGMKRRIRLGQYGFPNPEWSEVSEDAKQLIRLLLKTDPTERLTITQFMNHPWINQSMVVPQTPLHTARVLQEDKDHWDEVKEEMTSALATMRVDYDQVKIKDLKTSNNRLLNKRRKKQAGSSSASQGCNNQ

`O=C1Nc2cc(Br)ccc2/C1=C1/Nc2ccccc2/C1=N\O`: the residual activity in [1] is 98%.
As for `COc1cc2ncnc(Nc3ccc(OCc4ccccc4)cc3)c2cc1OC`, the residual activity came out at 93% in assay [2]; 88% in [3]; 103% in assay [4]; 99% in assay [5]; 124% in assay [6]; 105% in [7]. The residual activity in assay [1] was determined as 101%; in assay [8], 115%; in [9] it was 104%; in assay [10], 94%; in assay [11] it was 115%; in assay [12], 84%. Moreover, the residual activity in assay [13] came out at 79%; in assay [14], 77%; in assay [15], 87%; in assay [16], 71%; in assay [17], 90%; in assay [18], 87%. In addition, the residual activity in assay [19] turned out to be 102%; in [20], 85%.
For the compound `CC(C)(C)n1nc(Cc2cccc3ccccc23)c2c(N)ncnc21`, the residual activity in assay [1] came to 116%.
In the case of `CC(C)[C@H](CO)Nc1nc(Nc2cccc(Cl)c2)c2ncn(C(C)C)c2n1`, the residual activity in [2] turned out to be 98%; in [3], 40%; in assay [4], 102%; in [5] it was 33%; in assay [6], 81%; in [7], 88%. In addition, the residual activity is 124% in [1]; 84% in assay [8]; 78% in assay [9]; 46% in assay [10]; 66% in assay [13]; 18% in [14]. For the same compound, the residual activity in [17] turned out to be 97%; in [18] it was 64%; in assay [19], 75%.
Regarding `Cc1ccc(NC2=CC(=O)c3sc(C)nc3C2=O)cc1`, the residual activity in [1] was 85%.
In the case of `COC(=O)[C@@]1(O)C[C@H]2O[C@]1(C)n1c3ccccc3c3c4c(c5c6ccccc6n2c5c31)C(=O)NC4`, the residual activity in [2] is 10%; in [3], -1%; in [4], 5%; in assay [5], -3%; in assay [6] it was 0%; in assay [7], -6%. Moreover, the residual activity in assay [1] is 47%; in [8], 2%; in [9], 0%; in assay [10], 0%; in [13], 1%; in assay [14], -1%. The residual activity in assay [15] amounted to 0%; in assay [16] it was 1%; in assay [19], 7%; in [20] it was 0%.
Turning to `CN(C)c1ccc(/C=C2\C(=O)Nc3ccccc32)cc1`, in assay [1], the residual activity is 101%.
Same read-out and setting: to `COc1cc2c(cc1OC)-c1n[nH]c(Nc3cccc(F)c3)c1C2` belongs 99%; to `Cn1cnc2cc3c(Nc4cccc(Br)c4)ncnc3cc21`, 107%.
Regarding `CC(C)(C)c1cc(C=C(C#N)C#N)cc(Br)c1O`, the residual activity stood at 129% in assay [2]; 97% in assay [3]; 105% in [4]; 104% in assay [5]; 104% in assay [6]; 107% in assay [1]. For the same compound, the residual activity in [8] was 69%; in assay [9] it was 105%; in [11], 113%; in [12], 96%; in assay [15], 122%; in assay [16], 113%. Further, the residual activity in assay [18] was determined as 115%; in [20], 102%.
